# An excerpt weighted towards active compounds, which were near 3.8% of everything screened.
# pPAFAH FP inh = pPAFAH (human) enzyme inhibition | Q13093 | recombinant pPAFAH, FP-rhodamine probe fluorescence polarization | inhibition, % at 3.39 µM | actives 1.5% (n = 330,000);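 active = inhibition above the mean inhibition across the screen plus 3 SD, cut at about 25% in these data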;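 note: inhibitors block binding of the rhodamine activity-based probe so polarization drops; 0% = enzyme with DMSO and 100% = wells lacking pPAFAH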
# Target sequence (Q13093 whole entry, looked up): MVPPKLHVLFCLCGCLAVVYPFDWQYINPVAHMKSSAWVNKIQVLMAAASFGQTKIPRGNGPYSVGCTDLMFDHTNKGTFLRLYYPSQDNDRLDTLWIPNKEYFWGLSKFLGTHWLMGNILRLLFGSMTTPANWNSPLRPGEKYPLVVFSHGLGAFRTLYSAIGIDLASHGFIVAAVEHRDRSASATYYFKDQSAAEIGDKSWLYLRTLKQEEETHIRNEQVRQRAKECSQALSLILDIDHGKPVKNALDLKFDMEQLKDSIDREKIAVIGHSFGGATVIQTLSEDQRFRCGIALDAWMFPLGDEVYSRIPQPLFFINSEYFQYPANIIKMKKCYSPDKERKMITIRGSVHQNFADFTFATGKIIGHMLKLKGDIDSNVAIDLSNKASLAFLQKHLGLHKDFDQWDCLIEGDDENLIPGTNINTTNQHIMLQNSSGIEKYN
# PfM18AAP inh = PfM18AAP enzyme inhibition; AID 1822; recombinant PfM18AAP, H-Glu-NHMec fluorogenic cleavage; actives 1.2% (n = 290,000); inhibition, % at 7.35 µM;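 active = inhibition above the campaign mean inhibition over all tested compounds plus 3 SD, cut at about 28% in these data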;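 note: 0% = plate median of test compound wells and 100% = 2 mM ZnCl2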
# PAFAH2 FP inh = inhibitors of human PAFAH2. Q99487. recombinant PAFAH2, FP-rhodamine activity probe, fluorescence polarization. inhibition, % at 3.39 µM. actives 0.99% (n = 340,000). AID 492956;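 active = inhibition above the mean over all tested compounds plus 3 SD, cut at about 30% in these data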;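 note: inhibitors block probe labeling of enzyme so polarization drops; 0% = enzyme with DMSO and 100% = wells lacking PAFAH2 protein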
# Pemphigus Ab inh = inhibitors of pemphigus antibody binding to human desmoglein-3. P32926. binding (percent of control), % at 10 µM. actives 0.48% (n = 310,000). DSG3-coupled beads, scFv-anti-DSG3-GFP binding, flow cytometry; hits give low values;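 active = binding more than 3 SD below its plate's average and above zero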;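 note: hits lower antibody fragment binding to DSG3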
# PAFAH1B2 inh = inhibitors of human PAFAH1B2 | inhibition, % at 3.39 µM | AID 492953 | recombinant PAFAH1B2, FP-rhodamine activity probe, fluorescence polarization | P68402 | actives 1.2% (n = 340,000);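 active = inhibition above the mean of all tested compounds plus 3 SD, cut at about 24% in these data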;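 note: 0% = enzyme with DMSO and 100% = wells lacking PAFAH1B2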
# Target sequence (P68402 whole entry, looked up): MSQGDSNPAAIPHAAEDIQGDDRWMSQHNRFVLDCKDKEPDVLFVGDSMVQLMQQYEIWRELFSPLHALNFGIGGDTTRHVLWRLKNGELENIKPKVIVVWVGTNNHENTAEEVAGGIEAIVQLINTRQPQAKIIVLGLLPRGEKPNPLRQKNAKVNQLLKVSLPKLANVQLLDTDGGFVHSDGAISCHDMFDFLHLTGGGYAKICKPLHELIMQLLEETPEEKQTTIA
# PAFAH1B3 inh = blocks human PAF acetylhydrolase 1B catalytic subunit 3; actives 0.28% (n = 340,000); AID 492972; Q15102; inhibition, % at 3.39 µM; recombinant PAFAH1B3, FP-rhodamine probe, fluorescence polarization;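 active = inhibition above the screen-wide average of all tested compounds plus 3 SD, cut at about 25% in these data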;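 note: 0% = enzyme with DMSO only and 100% = wells lacking PAFAH1B3 protein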
# pPAFAH confirm = pPAFAH (human) inhibition, confirmed; shares compounds with pPAFAH FP inh; recombinant pPAFAH, FP-Rh probe fluorescence polarization; inhibition, % at 3.39 µM; actives 72% (n = 2,300);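 active = mean inhibition of the triplicate above the hit cutoff set for the earlier primary screen, cut at about 25% in these data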;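 note: 0% = enzyme with DMSO and 100% = wells lacking pPAFAH enzyme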
# * = called active by the depositor; · = no result shown.
SMILES,pPAFAH FP inh,PfM18AAP inh,PAFAH2 FP inh,Pemphigus Ab inh,PAFAH1B2 inh,PAFAH1B3 inh,pPAFAH confirm
CNc1ccc(Br)cc(C(=O)/C=C/c2cc(OC)ccc2OC)c1=O,38.3*,21.4,27.2,94.2,1.2,18.1,24.1
O=C(CCc1ccccc1)NNC(=S)NC(=O)c1ccccc1,41.1*,27.8,3.7,102.5,10.6,8.7,-7.8
Cc1cc(NC(=O)COC(=O)c2ccc(Cl)cc2)no1,·,·,·,109.2,·,·,·
COc1cc(/C=C/C(=O)OCC(=O)NCc2ccc3c(c2)OCO3)cc(OC)c1OC,4.0,·,22.8,·,2.4,7.0,·
COc1ccc(NC(=O)NC2CCCCCCC2)c(OC)c1,·,3.8,-2.5,110.9,8.2,13.0,·
O=C(C[n+]1ccc(C(=O)NCCCO)cc1)c1cccc(Br)c1,1.4,1.3,-1.7,·,0.7,4.0,·
COc1cccc(OCc2cc(/C=N/Nc3ccc(C(=O)O)cc3)ccc2OC)c1,39.1*,-7.8,14.6,61.2*,-0.1,-1.2,64.8*
COc1cccc(OCc2cc(C(=O)NCC3CCCCC3)no2)c1,2.0,2.1,7.3,100.4,3.2,6.6,·
Cc1cc2c(N)cccc2nn1,72.9*,14.5,37.7*,·,25.6*,33.3*,5.7
CCCCOc1ccc(Nc2cc(Cl)ccc2C(=O)O)cn1,56.6*,5.7,9.1,98.6,5.9,11.7,40.6*
CCOC(=O)c1c(-c2ccccc2)csc1NC(=O)/C(C#N)=C/c1ccc(O)c(OC)c1,40.4*,12.2,13.6,·,8.2,20.8,21.6
NC(=O)C1(N2CCCCC2)CCN(C(=S)Nc2ccccc2)CC1,0.6,2.6,-1.4,106.0,3.3,3.5,·
O=C(NCCc1ccc2c(c1)OCCO2)c1cccc(S(=O)(=O)N2CCCC2)c1,35.9*,·,6.6,102.2,-0.3,9.0,-5.9
CNc1ccc(Br)cc(C(=O)/C=C/c2ccc(OC)cc2)c1=O,43.4*,18.9,16.4,118.2,8.3,8.7,13.2
COc1cccc(OC)c1C(=O)NCCc1ccccc1,-1.9,·,0.9,110.1,2.1,3.5,·
OCCN1CCN(CCCN2c3ccccc3Sc3ccc(C(F)(F)F)cc32)CC1,40.4*,0.7,-3.1,·,5.8,13.1,38.1*
CCOc1ccc(CCNC(=O)c2ccc(OCc3c(C)noc3C)cc2)cc1OCC,-1.2,·,-8.5,102.7,7.6,2.5,·
N=C1/C(=C\c2ccc(OC(=O)c3ccccc3Cl)cc2)C(=O)N=C2SC(N3CCOCC3)=NN12,36.2*,8.3,8.2,109.7,4.8,15.6,32.9*
CCc1ccccc1OCC(=O)Nc1cc(S(=O)(=O)N(CC)CC)ccc1N1CCOCC1,49.3*,·,-11.0,95.1,-0.9,-0.8,10.4
O=C(NC1CCCC1)c1ccc2nc(-c3ccco3)c(-c3ccco3)nc2c1,67.6*,14.8,38.0*,·,16.0,14.0,33.6*
C/C(=C\C(=O)c1cccnc1)Nc1ccc(O)cc1,38.3*,12.1,-3.0,·,0.2,2.9,-3.9
N#CC1=C(N)n2c(s/c(=C\c3ccco3)c2=O)=C(C#N)C1c1ccco1 (configuration not stated),53.4*,7.6,14.8,91.4,3.1,8.4,5.7
O=c1cc(-c2ccc(O)c(-c3c(O)cc(O)c4c(=O)cc(-c5ccc(O)cc5)oc34)c2)oc2cc(O)cc(O)c12,62.4*,-0.5,37.5*,99.8,36.2*,54.2*,70.6*
CCOC(=O)c1cnc2ccc(OCC)cc2c1NCCCN1CCOCC1,8.0,-1.1,-8.7,115.4,-0.4,5.8,·
N#CC1(NC(=O)CSc2nnc(C3CC3)n2N)CCCCC1,·,·,·,106.3,·,·,·
SMILES,pPAFAH FP inh,PfM18AAP inh,PAFAH2 FP inh,Pemphigus Ab inh,PAFAH1B2 inh,PAFAH1B3 inh,pPAFAH confirm
Cc1cccc(NS(=O)(=O)c2ccc3[nH]c(=O)oc3c2)c1C,68.2*,·,2.6,96.9,-2.6,11.7,70.3*
O=C1c2ccc(-c3ccc(F)cc3OCc3ccccc3)cc2S(=O)(=O)c2cccc(C(=O)N3CCN(c4ncc(Br)cn4)CC3)c21,42.8*,·,-5.6,89.0*,-4.0,-7.8,32.4*
O=S(=O)(Nc1ccc2c(c1)nc1n2CCN(Cc2ccccc2)C1)c1ccc(F)cc1,35.5*,-9.5,-3.4,103.1,6.2,3.2,12.4
O=C(CCN1C(=O)/C(=C\c2ccco2)SC1=S)Nc1ccc(C(=O)O)c(O)c1,49.0*,29.8*,16.2,104.7,1.1,11.5,15.2
O=C(NNc1cccc(Cl)n1)c1c(F)cccc1F,3.1,19.8,6.6,113.2,-1.3,-4.1,·
Cc1ccc2nc(SCC(=O)Nc3ccc(F)cc3)nc(=O)n2c1,4.9,·,4.3,100.9,2.9,4.6,·
Cc1c(Cl)cccc1NS(=O)(=O)c1ccc2c(c1)C1C=CCC1C(c1ccc(C(=O)O)cc1)N2 (configuration not stated),91.8*,6.2,59.5*,106.4,29.7*,36.8*,88.5*
Cc1ccc(NC(=O)c2ccc(Nc3c([N+](=O)[O-])cc([N+](=O)[O-])cc3[N+](=O)[O-])cc2)cc1,52.3*,-3.0,9.4,98.5,14.0,26.8*,51.0*
COCCn1c(=S)[nH]c2cc(C(=O)N3CCCC(C)C3)ccc2c1=O (configuration not stated),-0.4,4.0,-2.8,107.0,4.7,-0.1,·
O=C(NCc1ccccc1)c1nnc(CS(=O)(=O)c2ccccc2)o1,63.2*,-9.2,6.6,83.3,5.1,-1.2,-2.0
Cc1ccc(C)c(NS(=O)(=O)c2ccc3[nH]c(=O)oc3c2)c1,42.3*,-0.9,4.0,96.4,3.1,2.6,12.3
COc1ccccc1CNC(=O)CN1C(=O)COc2ccc(S(=O)(=O)N3CCCCC3)cc21,2.5,-6.8,-0.5,104.9,1.8,3.9,·
CCn1c(NC(=O)c2cccc(Cn3cc(Cl)cn3)c2)nc2ccccc21,65.0*,-10.7,0.4,100.3,3.3,3.6,64.5*
O=C1CCCC(O)=C1N=Nc1c(Cl)cc(C(F)(F)F)cc1Cl,39.3*,28.3*,64.4*,·,35.2*,36.8*,11.0
CCOc1ncccc1C(=O)OCC(=O)Nc1c(C)cccc1C,12.8,-5.9,18.5,114.2,1.7,0.4,·
Cc1ccc(N(CC(O)CN2CCCCC2)S(=O)(=O)c2ccccc2[N+](=O)[O-])cc1 (configuration not stated),-1.1,0.2,2.5,112.0,2.7,-0.9,·
Cc1ccc(S(=O)(=O)N(C)C)cc1NC(=O)CN1C(=O)NC(Cc2ccccc2)C1=O (configuration not stated),42.1*,·,-3.3,102.6,1.5,-1.7,-2.6
Cn1ccc2cc(NC(=O)Nc3cccnc3)ccc21,36.6*,·,-16.3,95.3,5.5,19.8,7.3
CN(Cc1ccccc1)C(=O)c1ncn2c1c(=O)[nH]c1cccnc12,·,·,·,100.6,·,·,·
N#Cc1sc2nc(-c3ccccc3)cc(-c3ccco3)c2c1N,42.6*,5.5,23.4,104.5,4.5,34.1*,14.6
COc1ccc(-c2ccc3c(c2)S(=O)(=O)c2cccc(C(=O)N4CCN(c5ccc(Cl)cn5)CC4)c2C3=O)cc1OC,36.4*,·,61.6*,94.3,5.4,-4.4,48.9*

# Screens: PubChem BioAssay, several laboratories
